# Measurements taken from PubChem BioAssay (NCI).
# This is part of a sample that, as a whole, favours compounds with a hit. Of some 83,000 tested, about 20% had one in any assay.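 Single-concentration screen, 48 h exposure, 96-well plates. Endpoint: percent growth. Below 10 = active.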 Values without a mark were called inactive. Activity calls are given as the source filed them.
# How the values were obtained:
# Test in all cases: NCI-60 one-dose screen, 48 h (100 = growth as untreated, 0 = no growth, -100 = all killed)
# Details in all cases: 10 µM unless noted
# HCT-15 colon = tested on: HCT-15 colon
# HT29 colon = tested on: HT29 colon
# SNB-75 CNS = tested on: SNB-75 CNS
# SNB-19 CNS = tested on: SNB-19 CNS
# U251 CNS = tested on: U251 CNS
# PC-3 prostate = tested on: PC-3 prostate
# SK-MEL-5 melanoma = tested on: SK-MEL-5 melanoma
# UACC-62 melanoma = tested on: UACC-62 melanoma
# LOX IMVI melanoma = tested on: LOX IMVI melanoma
# SK-MEL-28 melanoma = tested on: SK-MEL-28 melanoma
SMILES,growth (HCT-15 colon),growth (HT29 colon),growth (SNB-75 CNS),growth (SNB-19 CNS),growth (U251 CNS),growth (PC-3 prostate),growth (SK-MEL-5 melanoma),growth (UACC-62 melanoma),growth (LOX IMVI melanoma),growth (SK-MEL-28 melanoma)
COc1ccc(-c2nnc3n(C)c(=O)c4ccccc4n23)cc1N,27.2%,4.95% (active),7.89% (active),31.1%,23.8%,22.1%,11.4%,12.9%,37.5%,53.6%
COc1ccc(-c2nc3c(c(-c4ccccc4)nn3-c3ccccc3)c(-c3ccc(N4CCN(C)CC4)cc3)c2C#N)cc1,56.2%,80.5%,106%,95.2%,77.4%,94.3%,97.8%,100%,69.2%,97.5%
COc1ccc(C2=Nc3c/c(=C\c4c(O)[nH]c5ccc(Cl)cc45)ccc3=N2)cc1,22.5%,-13.9% (active),36.2%,65%,42%,37%,34.7%,48.1%,9.27% (active),35.6%
O=Cc1ccc([N+](=O)[O-])s1,48.7%,55.4%,85.8%,91.4%,89.6%,92.6%,102%,80.2%,85.8%,99.5%
CC/C(=C(/c1ccc(Cl)cc1)c1ccc(OCCN2CCCC2)cc1)c1ccc(OC)cc1,28.1%,13.7%,103%,80.1%,45.3%,47.5%,66%,96.3%,68.7%,85%
COc1ccc(C/C(C)=C(/c2ccc(OCCN3CCCCC3)cc2)c2ccc(OC(=O)NCc3ccccc3)cc2)cc1,-85.4% (active),-87.8% (active),-88.9% (active),-90.6% (active),-97.5% (active),-95.9% (active),-100% (active),-92.9% (active),-93% (active),-85.8% (active)
Cc1nc(-c2ccccc2)cc2c(O)c(C(=O)NN)[nH]c(=O)c12,107%,114%,104%,106%,106%,67.3%,100%,98.6%,107%,111%
CC1(C)CC[C@]2(c3nnc(-c4ccncc4)o3)CC[C@H]3C(=CC[C@H]4[C@@]3(C)CC[C@H]3C(C)(C)C(=O)CC[C@]43C)[C@@H]2C1,61.1%,50.9%,68.3%,74%,62.4%,25.1%,62.4%,54.7%,57.4%,87.5%
CN(C)CC(=O)Nc1ccc2ncnc(Nc3ccc(Oc4cccc(C(F)(F)F)c4)c(Cl)c3)c2c1,1.59% (active),2.56% (active),87.2%,70.3%,36.2%,61.7%,66.5%,88.2%,-93% (active),78%
CC[C@@H](C(=O)[C@@H](C)[C@@H](O)[C@H](C)[C@@H]1O[C@@H]([C@@H](CC)C(=O)NCCc2ccc(F)cc2)CC[C@@H]1C)C1O[C@]2(C=CC(=O)[C@]3(CC[C@@](C)([C@H]4CC[C@](O)(CC)[C@H](C)O4)O3)O2)[C@H](C)C[C@@H]1C (stereo not given in full),29.1%,47.2%,20.8%,26.2%,28.4%,8.72% (active),24.6%,26.7%,52.8%,58.2%
O=C(Nc1cccnc1Nc1ccc(F)cc1)c1cn(Cc2cccc(Oc3ccccc3)c2)nn1,43.4%,53.1%,65.6%,67.8%,51.4%,61.6%,39.3%,44.8%,48.5%,68.7%
Cc1ccc(NC(=S)NNC(=S)NNc2ccccc2)cc1C,103%,104%,107%,106%,96.8%,55.7%,95.7%,104%,106%,115%
O=C1COCCN1c1ccc(Nc2nc(Cl)nc(OCc3cn(Cc4ccccc4)nn3)n2)cc1,93.3%,90.8%,101%,90.3%,83.4%,89.4%,95.8%,92.2%,75.7%,101%
CN1CCN(Cc2ccc3c(NNC(=O)c4ccccc4)nc4cc(F)ccc4n23)CC1,33.8%,30.7%,48.8%,27.4%,12.2%,39.9%,-26.8% (active),4.48% (active),7.25% (active),34.9%
N#Cc1c(NC(=O)c2ccccc2)sc2c1CCC(=O)C2,-3.43% (active),14.1%,-6.39% (active),19.1%,13.4%,12%,-75.8% (active),1.83% (active),6.26% (active),17.5%
Oc1ccc(CCn2c(O)c(/C=C3\CN=c4ccccc4=N3)sc2=S)cc1,35.2%,62%,23.2%,82.2%,80.3%,60.2%,88.3%,58%,10.2%,77.5%
COc1ccc2cc(C(=O)c3coc4ccc(O)cc34)ccc2c1,103%,95.6%,101%,104%,103%,95.5%,99.5%,98.7%,97.4%,111%
Nc1c(C(=O)Nc2ccccc2Cl)sc2nc3c(cc12)C(O)CCC3 (stereo not given),30.5%,6.13% (active),22.9%,41.6%,29.4%,36.8%,21.4%,47.9%,45.5%,79.2%
Cc1cc(Cl)ccc1NC(=O)c1cc2ccccc2cc1O,13.2%,80.5%,38.1%,20%,-14% (active),0.952% (active),8.89% (active),19.1%,28.9%,41.6%
Brc1ccc2[nH]cc(-c3nonc3-c3c[nH]c4ccccc34)c2c1,19.5%,11.2%,46.5%,63.8%,43.3%,35.2%,59.7%,39.2%,2.2% (active),77.6%
CCOC(=O)c1c(NC(=O)c2ccc(C(C)C)cc2)sc2c(CN(C)C)c(O)ccc12,-49.2% (active),27%,98.5%,57.8%,6.18% (active),96.1%,80.7%,53.8%,-83.3% (active),-14.9% (active)
CCN(CC)CCOc1ccc(-c2c(-c3ccccc3)c(=O)oc3ccccc23)cc1,72.2%,51.7%,81.8%,90.7%,85.5%,64.9%,71.6%,82.7%,81.3%,98.6%
CCCCCCCCn1ccc2cc(NC(=O)Cn3cc(CN4CCCCC4)nn3)ccc21,-40.7% (active),-61.2% (active),73.4%,-49.2% (active),-53.6% (active),54.6%,-93% (active),-81.4% (active),-80.3% (active),-85.4% (active)
CCOC(=O)c1cnc2ccccc2c1Cl,101%,101%,78.2%,99.2%,102%,90.9%,88.1%,95.2%,86.2%,103%
O=C(O)c1ccc(-n2cc(/C=N/Nc3ccc(F)cc3)c(-c3cc4ccccc4oc3=O)n2)cc1,33.9%,91%,85.6%,89.2%,104%,69.8%,93.6%,46.1%,46.6%,92.3%
CC(C)(C)[Si](C)(C)O[C@H]1C(=O)C=CN2CC=C[C@@H]12,104% [100 µM],106% [100 µM],91% [100 µM],89.1% [100 µM],98.5% [100 µM],91.9% [100 µM],106% [100 µM],85.3% [100 µM],102% [100 µM],117% [100 µM]
CC1=Nc2cnc(Nc3ccc(OCCN4CCCC4)cc3)nc2Nc2ccccc21,33.9%,60.9%,20.1%,91.1%,80.9%,61.7%,71.6%,84.3%,52.2%,94%
